# Experimental data from PubChem BioAssay (EPA / NIEHS).
# Results filed as inconclusive are left out. Calls of active or inactive are those of the source. Rule for the calls: active = hit-call score of the fitted dose curve at least 0.9, where 1 is the maximum; inconclusive = response in the unintended direction; inactive = score below 0.9.
# Read-out: xenobiotic metabolism (CYP1A1), CYP1A1 (gene 1543)
# Test: CLD_CYP1A1_48hr: CellzDirect (CLD) Gene Expression Assay for xenobiotic metabolism (CYP1A1) at 48 hours (AID 2283705)
# Protocol: CLD_48hr is a cell-based, multiplexed-readout assay that uses hepatocyte, a human liver primary cell, with measurements taken at 48 hours after chemical dosing in a 96-well plate.CLD_CYP1A1_48hr is one of 16 assay component(s) measured or calculated from the CLD_48hr assay. It is designed to make measurements of mRNA induction, a form of inducible reporter, as detected with chemiluminescence signals by Quantitative Nuclease Protection Assay (qNPA) technology.Data from the assay component CLD_CYP1A1_48hr was analyzed at the endpoint, CLD_CYP1A1_48hr, in the positive analysis fitting direction relative to DMSO as the negative control and baseline of activity. Using a type of inducible reporter, gain-of-signal activity can be used to understand changes in the reporter gene as they relate to the gene CYP1A1. Furthermore, this assay endpoint can be referred to as a primary readout. To generalize the intended target to other relatable targets, this assay endpoint is annotated to the cyp intended target family, where subfamily is xenobiotic metabolism.
# Human hepatocyte cultures were treated daily for two consecutive days with fresh dosing solutions containing appropriate concentrations of the 320 ToxCast chemicals (chemical identities were blinded to CellzDirect and other ToxCast collaborators), vehicle control (0.2% DMSO), and positive control inducers as summarized in Table 1. Due to the large number of treatment groups and chemicals examined, the ToxCast chemicals were divided into two groups (spanning two independent cultures of hepatocytes from separate donor preparations (Hu778: ToxCast plates 1 and 2; Hu776: ToxCast plates 3 and 4). Each preparation of human hepatocyte cultures was treated with respective vehicle control, medium only control, set of six positive controls/reference chemicals for the five hepatic receptor pathways, and a subset of eight of the ToxCast chemicals (indoxacarb, pyrithiobac-sodium, norflurazon, cyhalofop-butyl, methomyl, thiram, acetochlor, and propiconazole). These replicate data, coupled with internal replicates designed within the blinded ToxCast chemical library, provided additional data to evaluate interindividual differences between hepatocyte preparations and their potential impact on chemical profiles.Cell morphology and integrity were evaluated using phase-contrast microscopy as an indicator of hepatocyte cell health (Tyson & Green, 1987). Cultures for each treatment group (i.e., media, vehicle [0.2% DMSO], positive control inducers [multiple concentrations], and the ToxCast chemicals [multiple concentrations]) were observed and cell morphology was assessed relative to vehicle control cultures at each harvest time point (0, 6, 24, or 48 h). […] Images were evaluated at the conclusion of the study to assess changes in cell integrity and account for the effects of chemical exposure on uncharacteristic changes in concentration-dependent gene expression profiles. The results from these determinations of apparent cytotoxicity were annotated (yes/no) alongside the corresponding qNPA data for reference.At the conclusion of each treatment period, hepatocyte cultures (96-well) were washed with 1 volume of HBSS, lysed by addition of 25 ul ArrayPlate lysis buffer (HTG, Tucson, AZ), and 70 ul/well of Denaturation Oil, denatured by incubation at 95C for 10 min, and frozen at approximately -70C until analysis by nuclease protection assay (qNPA) (Roberts et al., 2007). For qNPA analysis, cell lysates were thawed at 50C for approximately 30 min, qNPA probes were added, and samples were incubated at 95C for 10 min to begin the detection process by denaturing the target RNA, dissociating the duplexes and secondary structure hybridization. At the conclusion of the hybridization period, S1 nuclease reagent was added to each sample to digest all nonprotected nucleotides at 50C for 60-90 min. […]
Structure (SMILES),outcome,AC50
CCCSP(=O)(OCC)Oc1ccc(Br)cc1Cl (stereo not given),inactive,–
Cc1nn(-c2cc(NS(C)(=O)=O)c(Cl)cc2Cl)c(=O)n1C(F)F,inactive,–
C#CCC1=C(C)C(OC(=O)C2C(C=C(C)C)C2(C)C)CC1=O (stereo not given),–,33 µM (active)
CCC(=O)Nc1ccc(Cl)c(Cl)c1,–,4.64 µM (active)
Nc1c(Cl)cc([N+](=O)[O-])cc1Cl,–,4.01 µM (active)
COP(=O)(NC(C)=O)SC (stereo not given),inactive,–
CCOP(=S)(OCC)Oc1ccc2c(C)c(Cl)c(=O)oc2c1,–,1.89 µM (active)
CN(C)C(=O)Nc1cccc(C(F)(F)F)c1,–,7.21 µM (active)
CCOC(=O)CC(SP(=O)(OC)OC)C(=O)OCC (stereo not given),inactive,–
C[Si](Cn1cncn1)(c1ccc(F)cc1)c1ccc(F)cc1,–,0.727 µM (active)
CC(COc1ccc(Oc2ccccc2)cc1)Oc1ccccn1 (stereo not given),inactive,–
CNC(=O)Oc1cccc2c1OC(C)(C)O2,inactive,–
CCOP(=S)(OCC)Oc1ccc([N+](=O)[O-])cc1,–,3.61 µM (active)
CN1COCN(Cc2cnc(Cl)s2)C1=N[N+](=O)[O-],inactive,–
C=C(C)[C@H]1Cc2c(ccc3c2O[C@@H]2COc4cc(OC)c(OC)cc4[C@@H]2C3=O)O1,–,2 µM (active)
CCOP(=S)(OCC)SCCSCC,–,20 µM (active)
CC(C1CC1)C(O)(Cn1cncn1)c1ccc(Cl)cc1 (stereo not given),inactive,–
CC(=NC#N)N(C)Cc1ccc(Cl)nc1,inactive,–
FC(F)C(F)(F)OCC(Cn1cncn1)c1ccc(Cl)cc1Cl (stereo not given),–,8.06 µM (active)
CC(C)[C@H](C(=O)O[C@H](C#N)c1cccc(Oc2ccccc2)c1)c1ccc(Cl)cc1,–,20 µM (active)

Structure (SMILES),outcome,AC50
CSC1=N[C@@](C)(c2ccccc2)C(=O)N1Nc1ccccc1,–,20 µM (active)
CCc1cnc(C2=NC(C)(C(C)C)C(=O)N2)c(C(=O)O)c1 (stereo not given),inactive,–
CC1=NNC(=O)N(/N=C/c2cccnc2)C1,–,3.97 µM (active)
CSc1nc(NC(C)C)nc(NC(C)C)n1,–,20 µM (active)
C#CC(C)(C)NC(=O)c1cc(Cl)cc(Cl)c1,inactive,–
COP(=O)(OC)OC(Br)C(Cl)(Cl)Br (stereo not given),inactive,–
CCc1cccc(CC)c1N(COC)C(=O)CCl,–,1.89 µM (active)
CCC(CC)Nc1c([N+](=O)[O-])cc(C)c(C)c1[N+](=O)[O-],inactive,–
CC(C)N(C(=O)SCC(Cl)=C(Cl)Cl)C(C)C,inactive,–
COP(=O)(OC)SCn1c(=O)oc2cc(Cl)cnc21,inactive,–
CCCOCC(=Nc1ccc(Cl)cc1C(F)(F)F)n1ccnc1,–,6.01 µM (active)
CNC(=O)ON=C(C)SC,inactive,–
Cc1cc(C2CC2)nc(Nc2ccccc2)n1,inactive,–
CCOP(=S)(Oc1cnc(C(C)(C)C)nc1)OC(C)C (stereo not given),–,3.91 µM (active)
CCCCSP(=O)(SCCCC)SCCCC,–,4.08 µM (active)
CCOP(=O)(NC(C)C)Oc1ccc(SC)c(C)c1 (stereo not given),inactive,–
CCNc1nc(Cl)nc(NC(C)(C)C#N)n1,inactive,–
COc1ccc(C(=CC(=O)N2CCOCC2)c2ccc(Cl)cc2)cc1OC,–,4.77 µM (active)
Nc1nc(N)nc(NC2CC2)n1,–,11.6 µM (active)
O=[N+]([O-])c1cc(C(F)(F)F)c(Cl)c([N+](=O)[O-])c1Nc1ncc(C(F)(F)F)cc1Cl,–,0.627 µM (active)
